Lassa entry inh – blocks Lassa virus binding to or entry into cells | Lassa virus pseudotype entry inhibition, cell reporter | Potency, µM (top dose mostly 37.9 µM), usual class: inhibitors | 1.2% of 300,000 active | AID 540256; calls by dose curve; tested in HEK293 cells; note: nearly all actives have a fitted effect of over 50% in size
HCV inh – blocks hepatitis C virus | Huh7.5.1 HCVcc-Cre infection, luciferase reporter, 44 h | Potency, µM (highest dose often 41.8 µM), usual class: inhibitors | 3.4% of 340,000 active | AID 651820; active = well fitted inhibition curve with a large enough effect; inconclusive = small, poorly fitted or top-dose-only effect, or another doubt; inactive = no such curve, though single readings can be large or run the other way
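Reporter virus HCVcc-Cre (~0.5 moi) infects cells exposed to compound; seeding density 1,000 cells/well with 4 h settling beforehand. Luminescence, 15 sec read, taken 44 h post-infection following a 15 min RT substrate incubation.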
Vaccinia mCherry – inhibitors of vaccinia virus infection (mCherry reporter signal); Vaccinia virus mCherry reporter infection, fluorescence; Potency, µM (doses to about 36.5 µM), actives largely listed as inhibitors; 0.63% of 310,000 active; AID 720579; calls by dose curve; tested in A549 cells; note: nearly all actives have a fitted effect of over 35% in size
Marburg entry inh – inhibitors of Marburg virus binding or cell entry; Marburg virus pseudotyped entry inhibition, cell reporter; Potency, µM (titrated, usually from 37.8 µM), most hits filed as inhibitors; 1.8% of 300,000 active; AID 540276; calls by dose curve; tested in HEK293 cells
Vaccinia Venus – inhibitors of vaccinia virus (Venus reporter); Vaccinia virus Venus reporter expression, fluorescence; Potency, µM (doses to about 36.5 µM), usual class: inhibitors; 0.46% of 330,000 active; calls by dose curve; tested in A549 cells; note: nearly all actives have a fitted effect of over 30% in size
Hits are given with their value; - = inactive; ? = inconclusive; . = no result shown; [ ] = remark or other dose. Rows were chosen to be rich in hits. Some 4.6% of all compounds tested hit in one or more screens of this group.

SMILES	Lassa entry inh	HCV inh	Vaccinia mCherry	Marburg entry inh	Vaccinia Venus
CCN(CC)CC(=O)Nc1ccc(-c2ccc(NC(=O)CN(CC)CC)c(OC)c2)cc1OC	-	1.8µM	-	?	-
O=c1[nH]c(=O)n(C2CC(O)C(CO)O2)cc1C(F)(F)F (stereo not drawn)	.	.	2µM	.	-
CCc1ccc(CCC(=O)Nc2sc3c(c2C#N)CCCC3)o1	?	4.5µM	.	2.3µM	.
COC1=C[C@H](C(=O)NCc2ccc(OC)cc2)C(C)C(c2ccccc2)CC1=O (stereo partly drawn)	.	.	.	-	.
CCC1(C2CCN(Cc3ccc(C)s3)CC2)NC(=O)N(CC2COc3ccccc3O2)C1=O (stereo not drawn)	.	.	-	.	-
C/C(=N/Nc1ccnc2cc(Cl)ccc12)c1ccc(N)cc1	.	?	8.9µM	.	?
CCOc1ccc(NC(=O)Nc2cccn(Cc3ccccc3)c2=O)cc1	?	10µM	?	-	?
CCC(C)CN1C(=O)NC(CCc2ccccc2)C(C(C)=O)=C1C (stereo not drawn)	.	.	.	-	.
CC1CCCN(CCOCCOc2ccc(Br)cc2Cl)C1 (stereo not drawn)	?	?	-	15.8µM	-
Cc1ccc(/C=N/Nc2ccc(C(=O)O)cc2)s1	1.1µM	-	-	?	-
CCN(CC)CCNC(=O)c1ccc(NC(=O)c2cn(-c3ccccc3)nc2-c2cccs2)cc1	.	11µM	.	.	.
CCN(CC)C(=O)c1sc2c(c1C)c(=O)n(-c1ccccc1)c(=O)n2CC(=O)Nc1ccc(C)cc1C	-	.	-	.	-
O=C(Nc1ccc(Cl)cc1Cl)C1=Cc2ccccc2OC1	13µM	-	-	?	-
CCCn1c2ccc(C)cc2c2nnc(SCCN3CCCCC3)nc21	-	8.9µM	?	?	?
COc1ccc(C)c2sc(N(Cc3cccnc3)C(=O)C3CCCCC3)nc12	-	.	-	.	-
CCNC(=O)c1c(NC(=O)Cc2coc3cc(C)ccc23)sc2c1CCCC2	?	.	-	-	-
CCOc1ccccc1NC(=O)Nc1cccc(NC(C)=O)c1	-	?	-	-	-
c1cc2c(cc1-c1cnc3n1CCC3)OCCO2	-	10µM	?	-	?
CSc1nc(N)nc(SCCS(=O)(=O)c2ccc(Cl)cc2)c1C#N	-	10µM	2.5µM	?	5.6µM
CCCCCCCOc1ccc(CC(=O)NO)cc1	.	.	-	.	-
CCc1ccccc1NC(=O)C(CCSC)NS(=O)(=O)c1ccc2c(c1)oc(=O)n2C (stereo not drawn)	-	.	-	-	-
CC(NC(=O)COc1ccccc1-c1ccccc1)c1ccccc1 (stereo not drawn)	18µM	-	-	?	-
Cc1ccc(S(=O)(=O)c2nc(S(C)(=O)=O)sc2NCc2ccccc2)cc1	?	.	-	-	-
COc1ccc(NC(C)=O)cc1NC(C)C(=O)Nc1cccc(S(=O)(=O)N2CCOCC2)c1 (stereo not drawn)	.	-	.	.	.
Cc1cccc(OCC(=O)Nc2c(C(=O)N3CCN(c4ccccc4F)CC3)oc3ccccc23)c1	?	.	-	10µM	-
SMILES	Lassa entry inh	HCV inh	Vaccinia mCherry	Marburg entry inh	Vaccinia Venus
COc1ccc(NS(=O)(=O)c2cc(NC(=O)Cc3c(F)cccc3Cl)ccc2OC)cc1	?	13µM	-	-	-
S=Cc1ccc(/C=C/c2ccnc3ccccc23)cc1	.	.	-	.	-
O=C1N[C@@H](Cc2ccccc2)COC(=O)[C@@H](Cc2ccc(F)cc2)C/C=C\C[C@@H]1CC(=O)N(CCO)Cc1ccccc1	.	?	?	.	13µM
O=[N+]([O-])c1ccc2c(c1)C(N1CCN(CCO)CC1)Cc1ccc(F)cc1S2 (stereo not drawn)	.	.	-	.	-
C#CCN(C)Cc1ccccc1	-	-[8.37 µM]	-	?	-
COCc1c(C(=O)N2CC3CCC2C3)cnn1-c1nccc(-c2ccccc2OC)n1 (stereo not drawn)	.	.	-	.	-
COc1cccc(CN2CCC3(CCC(CNC(=O)c4cc(C)nn4C)O3)CC2)c1OC (stereo not drawn)	.	.	-	.	-
O=C(Nc1ccc(S(=O)(=O)C(F)F)cc1)c1ccc2c(=O)n3c(nc2c1)CCC3	-	?	-	-	-
CC(=O)N1c2ccc(S(=O)(=O)NCCC(=O)Nc3ccc(Br)c(C)c3)cc2CC1C (stereo not drawn)	-	.	-	.	?
CN(C)c1ccc([C@H]2[C@@H]3C(=O)N(c4ccc(C(=O)O)cc4)C(=O)[C@H]3ON2c2ccccc2)cc1	.	.	.	-	.
Cc1ccc(N(C(=O)c2sc(C)nc2C)C(C(=O)NCc2ccco2)c2ccccc2)cc1 (stereo not drawn)	7.3µM	-	-	?	-
CC(=O)Nc1ccc(-c2csc(Nc3cc(C)ccn3)n2)cc1	?	?	-	?	-
CCOc1cc(NCc2ccccc2)c2ncn(C(C)C)c2c1	.	2.5µM	?	.	?
Cc1noc(C)c1S(=O)(=O)Nc1ccc(C(=O)Nc2ccc(OC(F)(F)F)cc2)cc1	.	14µM	.	-	.
N#CC1CCCc2c1[nH]c1ccc([N+](=O)[O-])cc21 (stereo not drawn)	?	?	-	10µM	-
CSc1nc(N2CCOCC2)c2c3c(sc2n1)CCC3	-	11µM	.	?	-
O=C(Nc1ccc2c(c1)OCCO2)c1ccccc1	?	-	-	?	-
COc1ccccc1CNC(=O)c1cc(C2CC2)nc2c1cnn2C(C)C	-	1µM	-	?	-
COc1ccccc1N=c1scc(-c2ccc3c(c2)NC(=O)CO3)n1CC1CCCO1 (stereo not drawn)	?	?	.	?	-
CN(C)c1ccc(/C=C2\C=Cc3ccccc32)cc1[N+](=O)[O-]	.	.	-	.	-
Cc1[nH]c2ccccc2c1/C=N/NC(=O)C1CC1(c1ccccc1)c1ccccc1 (stereo not drawn)	?	?	?	?	11µM
Nc1ccn([C@@H]2O[C@H](CO)[C@@H](O)C2O)c(=O)n1 (stereo partly drawn)	?	?	0.447µM	?	-
CCOc1ccc(Nc2ccnc3cc(Cl)ccc23)cc1	.	-	.	.	.
O=C(C[n+]1cccc(Br)c1)c1ccc(F)cc1	.	.	-	.	-
Cc1ccc(Cn2c(C3CCCN3c3nc(-c4cc(Cl)c(N)c(Cl)c4)cs3)nc3cc(C(=O)NCCCO)ccc32)cc1 (stereo not drawn)	.	1.4µM	?	.	?
SMILES	Lassa entry inh	HCV inh	Vaccinia mCherry	Marburg entry inh	Vaccinia Venus
CC1CCN(Cc2c(C(=O)N/N=C/c3cc(Cl)ccc3O)nnn2-c2nonc2N)CC1	?	10µM	5.01µM	3.55µM	?
CC[N+]1(CC(=O)c2cccs2)CCCCC1	.	.	-	.	-
CCN(Cc1ccccc1)S(=O)(=O)c1ccc(N2CCCCS2(=O)=O)cc1	-	.	-	.	-
CCOC(=O)C1CCN(Cc2cnc(Oc3ccc(OC)cc3)s2)CC1	1.5µM	-	.	-	.
COc1ccc([C@]23Cc4cc(C#N)ccc4[C@H](O2)c2c(cc(-c4ccccc4)oc2=O)O3)cc1	.	.	.	-	.
O=C(O)c1ccccc1-c1c2ccc(=O)cc-2oc2cc(O)ccc12	28.1µM	.	.	35.3µM	.
COc1ccccc1C(=O)COC(=O)c1cc([N+](=O)[O-])ccc1N1CCOCC1	-	?	-	?	-
CC(C)(C)c1ccc(/C=C/C(=O)NC2=NCCS2)cc1	14µM	?	.	-	-
Cc1ccc(NC(=O)c2cc(-c3ccc(C)c(C)c3O)n[nH]2)cc1C	-	?	-	-	-
